# Source: PubChem BioAssay
# Hits are enriched below; roughly 9.2% of the tested compounds scored in any of these assays.
# FLuc modulator – firefly luciferase modulation, counter-screen for miR-21 project | AID 588342 | P08659 | purified FLuc, Km substrates, luminescence inhibition | Potency, µM (titrated, usually from 57.5 µM), for inactives: at the highest dose activity change, negative = inhibition, usual class: inhibitors | hit rate 6.9% among 360,000;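 note: plate controls were vehicle for no effect and reference inhibitor for full effect; nearly all actives have a fitted effect of over 55% in size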
# Target sequence (P08659 whole entry, looked up): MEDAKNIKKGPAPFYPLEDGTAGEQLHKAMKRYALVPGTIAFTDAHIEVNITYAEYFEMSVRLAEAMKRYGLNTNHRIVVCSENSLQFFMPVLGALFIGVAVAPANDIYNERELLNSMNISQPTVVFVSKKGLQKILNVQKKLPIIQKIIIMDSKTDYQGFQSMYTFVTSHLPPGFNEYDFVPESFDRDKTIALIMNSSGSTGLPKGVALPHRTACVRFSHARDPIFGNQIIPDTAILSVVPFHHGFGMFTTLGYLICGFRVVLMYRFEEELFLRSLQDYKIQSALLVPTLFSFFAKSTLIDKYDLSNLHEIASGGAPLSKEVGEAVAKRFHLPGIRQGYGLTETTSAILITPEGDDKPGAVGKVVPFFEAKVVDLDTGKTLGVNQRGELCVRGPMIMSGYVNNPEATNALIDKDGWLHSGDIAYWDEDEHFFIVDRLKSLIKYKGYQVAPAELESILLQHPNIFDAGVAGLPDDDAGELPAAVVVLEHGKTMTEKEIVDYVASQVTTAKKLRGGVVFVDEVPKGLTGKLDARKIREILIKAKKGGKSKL
#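 Biochemical qHTS of compounds, final roughly 60 µM downward over six points, against 10 nM purified firefly luciferase using Km concentrations of substrates (10 uM D-luciferin, 10 uM ATP) in Tris acetate pH 7.5 buffer; luminescence output.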
# ELG1 genotox – inducers of genotoxicity in HEK293T ELG1-luciferase cells; hit rate 1.3% among 330,000; Potency, µM (doses to about 46 µM), inactives show at the top dose activity change, positive = activation, actives largely listed as activators; HEK293T ELG1-luciferase reporter, luminescence, 16 h; note: % of control where 0% means no effect; nearly all actives have a fitted effect of over 60% in size
#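 Quantitative HTS format in 1536-well plates. HEK293T ELG1-luciferase reporter cells receive test compound and are incubated 16 hr at 37 °C, 5% CO2; ONE-Glo added, 30 min room temperature, then luminescence read.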
# SMN2 splice enh – enhancers of SMN2 splice variant expression | HEK293 SMN2-luciferase splicing reporter, luminescence, 30-36 h | AID 1458 | hit rate 2.8% among 210,000 | Potency, µM (highest dose often 46.1 µM), for the others: top-dose activity change, positive = activation, hits mostly activators; note: % of control where 0% means no effect; nearly all actives have a fitted effect of over 55% in size
#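 HEK293 cells carry an SMN2 […]–luciferase reporter in which exon 7 inclusion puts luciferase in frame. Cells were plated 10-12 h before compound addition, then incubated 30-36 h at 37C. ONE-Glo luminescence was read; sodium butyrate at 4.5 mM final served as control.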
# ELG1 DNA repair – ELG1-dependent DNA repair inhibition | hit rate 2.3% among 330,000 | Potency, µM (doses to about 46.1 µM), for the others: at the highest dose activity change, negative = inhibition, hits mostly inhibitors | AID 504467 | HEK293T ELG1-luciferase reporter, luminescence, 16 h; DNA damage induced by 5-fluorouridine; note: % is set by controls: 0 for no effect and ±100 for the full control effect; nearly all actives have a fitted effect of over 55% in size
#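 In this reporter screen, reduction of luminescence relative to DMSO vehicle indicated activity. Compounds and 5-fluorouridine were added together to 2,000 cells per well, incubated for 16 hr at 37 °C, then developed with ONE-Glo.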
# NPC1 prom act – activators of NPC1 promoter. Huh7 NPC1 promoter luciferase reporter, 24 h. Potency, µM (highest dose often 9.22 µM), for inactives: at the top dose activation, hits mostly activators. hit rate 2.4% among 320,000. AID 485313; note: % of control where 0% means no effect; nearly all actives have a fitted effect of over 60% in size
#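 In 1536-well qHTS, Huh7 cells harboring an NPC1 promoter–luciferase construct received compound for 24 h; activation was quantified by luminescence following luciferase reagent addition.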
# Rab9 promoter act – activates the Rab9 promoter. Potency, µM (series often up to 9.22 µM), without a hit: top-dose activation, negative = inhibition, usual class: activators. hit rate 2.8% among 320,000. Huh7 Rab9 promoter-luciferase reporter, luminescence, 24 h; note: % of control where 0% means no effect; nearly all actives have a fitted effect of over 60% in size
#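 Huh7 cells stably carrying Rab9 promoter–luciferase reporter, plated 1500 cells/well, compound added after 2 h and incubated 24 h at 37 °C; luciferase luminescence then read after 10 min with detection reagent.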
# An asterisk follows results filed as active; u = inconclusive; x = no result given; [ ] = remark or other dose. Calls come from the whole dose curve; as a rule, active = well fitted curve in the direction sought with a large enough effect; inconclusive = small, poorly fitted or top-dose-only effect, or another doubt; inactive = no such curve, though single readings can be large; an effect the other way counts as inactive or inconclusive. Potency is the fitted concentration of half-maximal effect.
SMILES,FLuc modulator,ELG1 genotox,SMN2 splice enh,ELG1 DNA repair,NPC1 prom act,Rab9 promoter act
COc1ccc(CCC(C)Nc2cccc(F)c2)cc1 (stereo unspecified),-15%,-3%,-22%,27%,6%,0%
O=C(COC(=O)CNC(=O)c1ccccc1)Nc1ccc2c(c1)OCO2,-6%,-1%,-3%,5%,1%,-3%
CN(C)/C=N/c1ncc(C(=O)c2ccc(Cl)cc2Cl)s1,-11%,1%,-20%,0%,6%,15%
COc1cccc(C=Nc2ccc3c(c2)OCCO3)c1O,19µM*,u,19%,u,7%,-1%
COc1ccc(Nc2nc(-c3sc(N)nc3C)cs2)cc1,13µM*,u,18%,u,u,22%
COc1ccc(C(=O)Nc2ccc3ccccc3n2)c(OC)c1OC,0.21µM*,0.33µM*,x,u,u,u
CCS(=O)(=O)Nc1ccc(-c2ccc(NS(=O)(=O)CC)c(OC)c2)cc1OC,-1%,-2%,-16%,23µM*,-2%,-1%
Cc1c(Cl)cccc1NC(=O)CCCn1nc(C)c2sc3ccccc3c2c1=O,5%,x,x,x,x,x
O=c1[nH]c2ccccc2nc1/C=C/c1ccc(F)cc1,2.4µM*,21%,x,u,3.2µM*,4µM*
CC1Oc2ccccc2C=C1/C=N/NC(=O)[C@@H](C)NC(=O)OC(C)(C)C (stereo partly specified),-22%,-7%,x,-16%,-3%,0%
O=C(COc1ccccc1)Nc1nc2c(s1)CCCC2,13µM*,u,x,u,u,u
CCc1ccc2oc(C(=O)NCc3ccccc3)cc(=O)c2c1,-2%,x,0%,x,x,x
Cc1cccc(NC(=O)c2ccc(COc3ccc4ccccc4c3)o2)n1,u,-1%,x,-7%,14%,5%
O=S(=O)(c1ccccc1OC(F)(F)F)N1CCN(c2ccnc3cc(Cl)ccc23)CC1,6%,-26%,x,21µM*,-4%,-1%
O=S(=O)(c1ccccc1F)N1CCC(c2nc3ccccc3[nH]2)CC1,0%,-17%,x,u,7%,13%
ClC(Cl)(Cl)c1nc(N/N=C/c2ccncc2)c2ccccc2n1,-1%,-7%,2%,12%,-3%,1%
C=CCOc1c(OC)cc(/C=N/Nc2cccc(C(=O)O)c2)c(Br)c1Br,u,u,14µM*,u,2.5µM*,3.2µM*
COc1ccc(C(=O)Cc2cc(OC)c(OC)cc2[N+](=O)[O-])cc1,9.5µM*,15%,u,u,u,u
C(=C\c1nnc2c3ccccc3ncn12)/c1ccccc1,1.7µM*,u,14µM*,u,4.5µM*,3.2µM*
O=C(NCCCc1nc2ccccc2[nH]1)c1ccc(F)cc1,0%,-1%,0%,26%,-3%,0%
COc1cc(C(=O)O/N=C(\N)c2cccc([N+](=O)[O-])c2)cc(OC)c1OC,-2%,7%,x,-16%,-3%,8%
CC(=O)Nc1cccc(NC(=O)c2ccccc2OCc2ccccc2)c1,-12%,-21%,x,u,-3%,3%
Cc1ccc(C(=O)C=CNNC(=O)c2ccccc2)cc1,24µM*,-1%,x,u,12%,9%
O=C(NCc1ccccc1)C1CCCN(S(=O)(=O)c2ccc(Br)cc2)C1 (stereo unspecified),-2%,-6%,x,-5%,1%,-6%
Cc1ccc(S(=O)(=O)N2CCC(C(=O)NNC(=O)c3ccccc3)CC2)cc1,0%,14%,3%,14%,0%,-1%
C#CCn1cc(/C=N/NC(=O)COc2cccc3cccnc23)c2ccccc21,-18%,4%,8%,5%,1%,-2%
Cc1c(C(=O)NCc2ccccc2)oc2ccc(S(=O)(=O)N3CCC4(CC3)OCCO4)cc12,0%,-33%,-37%,4.1µM*,0%,-11%
Cc1ccccc1NC(=S)NCc1ccc(Cl)cc1,4%,-2%,2%,-2%,2%,-10%
O=C(Cc1ccccc1)Nc1ccc2oc(-c3ccncc3)nc2c1,-8%,2%,13%,16%,8%,18%
